Assay outcomes as filed in PubChem.
ZTA counter: counter-screen for EBNA-1 inhibitors: inhibitors of Epstein-Barr virus ZTA | actives 0.15% (n = 320,000) | inhibition, % at 11 µM | AID 2234 | ZTA-DNA binding, fluorescence polarization; in the data active = inhibition above about 33%
Target sequence (P03206 whole entry, looked up): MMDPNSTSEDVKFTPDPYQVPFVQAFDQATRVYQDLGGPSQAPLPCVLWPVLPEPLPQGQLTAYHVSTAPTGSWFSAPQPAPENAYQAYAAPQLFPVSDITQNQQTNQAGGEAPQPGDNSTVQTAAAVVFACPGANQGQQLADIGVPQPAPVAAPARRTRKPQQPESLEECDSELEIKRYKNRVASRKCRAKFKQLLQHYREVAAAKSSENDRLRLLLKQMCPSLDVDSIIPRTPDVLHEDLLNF
aDG glyco act: increases alpha dystroglycan glycosylation. Pro5-aDG cells, alpha-DG glycosylation AlphaScreen (IIH6); 0% Pro5, 100% B10-LARGE cell signal. activation, % at 10 µM. actives 0.22% (n = 360,000). AID 624168;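 active = activation of at least 8% versus controls, or a plate z-score of at least 8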;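 note: Pro5 are CHO cells carrying HIG-tagged alpha-DG that lacks glycosylation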
p47phox inh: blocks human p47phox regulatory protein of NADPH oxidases | P14598 | p47phox/p22phox peptide binding, fluorescence polarization, 2 h | inhibition, % at 24.7 µM | actives 0.53% (n = 220,000) | AID 1274;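 active = inhibition above about 30%, limit read from the data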
NR1D1 modulator: Rev-erb alpha (human) modulation; Rev-erbα–FITC-DNA binding, fluorescence polarization, 90 min; P20393; AID 1259318; activity, % at 10 µM; actives 0.79% (n = 370,000);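 active = activity above about 14%, limit read from the data; passing the limit was not always enough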
EBNA-1 inhibitor: blocks EBNA-1 binding to DNA | EBNA-1 DNA binding, fluorescence polarization | inhibition, % at 14.8 µM | actives 0.34% (n = 300,000); in the data active = inhibition above about 28%
PG9 Ab binder: binds the HIV-1 gp120 antibody PG9; TR-FRET gp120-PG9 antibody binding; inhibition, % at 6.7 µM; actives 0.43% (n = 360,000); in the data active = inhibition above about 8.5%
Hits are given with their value; - = inactive; . = no result given; + = active, no number; ! = a repeat was not active. Most compounds without a hit are left out; they make up all but 1.9% or so of the library.

SMILES	ZTA counter	aDG glyco act	p47phox inh	NR1D1 modulator	EBNA-1 inhibitor	PG9 Ab binder
CCCCn1c(CNC(=O)C23CC4CC(CC(C4)C2)C3)nnc1SCC(=O)Nc1nnc(C)s1	-	-	-	-	-	-
Cc1ccc2c(c1)C1CS(=O)(=O)N(CCc3ccccc3)C(=O)N1C2 (stereo not given)	.	.	.	-	.	.
Cn1cccc1C(=O)N1CCN(S(=O)(=O)c2ccc(F)cc2)CC1	.	.	.	-	.	.
COc1ccc(C2=NN(c3nc(-c4ccccc4)c(CC(=O)O)s3)C(c3ccco3)C2)cc1 (stereo not given)	-	-	-	-	40	-
Fc1cccc(CNC2CCC23CCC(c2ccccc2)CC3)c1 (stereo not given)	.	.	.	-	.	.
C=CCN1C=C/C(=C\C=C(C#N)C#N)c2ccccc21	-	-	82.6	-	-	-
C[c-]1[c-](C)[c-](C)[c-](C)[c-]1C.[Fe].c1cc2nccc(N3CCCC3)[c-]2c1 (stereo not given)	-	-	30.4!	-	-	-
Nc1nc(NCc2ccco2)nc(Nc2ccccc2)c1[N+](=O)[O-]	-	-	76	-	-	-
CC(=O)N1C=Cc2c(c(C)c3c([nH]c4ccccc43)c2C)C1	.	.	77.3	.	.	.
N#CCCN(Cc1cccnc1)C(=S)Nc1ccccc1Cl	.	-	36.6	-	.	-
c1ccc(Cn2ccc3ccc(-c4ccc5ccn(Cc6cccc(Oc7ccccc7)c6)c5c4)cc32)cc1	.	.	.	-	.	.
CCOC(=O)C1(CC2CC2)CCN(C(=O)c2cc(OC)nc3ccccc23)CC1	34	-	-	-	29	-
Cc1ccc(C(=O)N/C(=C\c2ccc(-c3ccccc3[N+](=O)[O-])o2)C(=O)NCCN(C)C)cc1	-	1.9	.	-	-	-
CCCN(CC(=O)Nc1ccccc1Br)CC(=O)Nc1ccc(F)c(F)c1F	-	-	-	-	-	-
O=C1C[C@@H](C(=O)Nc2ccc(Cl)cc2)[C@@H](c2ccccc2)O1	.	.	.	-	.	.
Cc1ccc(C(=O)NCC(=O)OCC(=O)c2ccc3c(c2)OCCO3)cc1C	-	-	-	-	-	-
CCCCSc1cnn(-c2ccccc2)c(=O)c1SCCCC	-	-	65	-	-	-
COc1ccc(NS(=O)(=O)c2cccc(C(=O)N/N=C/c3ccc4c(c3)OCCO4)c2)cc1	-	-	31.3	-	-	-
O=C(CNc1ccc2ccccc2c1)N/N=C/c1ccc([N+](=O)[O-])o1	-	9.8	-	-	-	-
COc1ccc(-n2c(SCC(=O)Nc3ccc4c(c3)OCO4)nc3ccccc3c2=O)cc1	-	-	-	-	-	-
CC(C)(C)CCN1C[C@@H]2C(CNC(=O)c3cc(Cl)cc(Cl)c3)[C@@H]2C1 (stereo not given in full)	.	.	.	-	.	.
COc1ccc(S(=O)(=O)N2CCC(C(=O)NCCc3ccc4c(c3)OCO4)CC2)cc1	-	-	42.0	-	-	-
CCOC(=O)/C(C#N)=C/Nc1cc(F)ccc1C	-	-	-	-	-	-
Cc1nc2cc(C(=O)N3CCN(C(=O)C(Cl)Cl)CC3)ccc2n1C1CCCC1	.	.	.	-	.	.
O=c1[nH]c(SCCOc2cccc3ccccc23)nc2ccccc12	-	-	-	-	-	-
SMILES	ZTA counter	aDG glyco act	p47phox inh	NR1D1 modulator	EBNA-1 inhibitor	PG9 Ab binder
CC(C)C(=O)N=c1sc2cc(F)cc(F)c2n1C	-	-	-	-	-	-
C=CCN1C(=O)[C@@H](CC(=O)N2CCOCC2)[C@]2(C(=O)OCC)CCCCC/C=C/12	.	.	.	-	.	.
Cc1cc(C)c(-c2cc(NC(=O)COC(=O)c3ccc(CO)cc3)n(-c3ccccc3)n2)cc1C	-	-	+	-	-	-
CCC(=O)N1CC2(CC(c3cccc([N+](=O)[O-])c3)=NO2)C[C@H]1C(=O)NCC(N)=O (stereo not given in full)	-	-	35	-	-	-
CCSc1cnn(-c2ccccc2)c(=O)c1SCC	-	-	-	-	-	-
C=CCn1c(-c2ccco2)n[nH]c1=S	-	-	32.2	-	-	-
CCCCCCN1C=C/C(=C\C=C(C#N)C#N)c2ccccc21	-	-	127.8	-	-	-
CNc1oc(-c2ccccc2)nc1S(=O)(=O)c1ccc(C)cc1	-	-	.	-	-	-
